Experiments:
Conditions in all cases: concentration: 1 μM, replicates: in singlicate; n = 1
MEK1 = tested on: T1, MEK1
T1 construct: gene MAP2K1

MEK2 = tested on: T2, MEK2
T2 construct: gene MAP2K2

MEK3 = tested on: T3, MEK3
T3 construct: gene MAP2K3

MEK4 = tested on: T4, MEK4
T4 construct: gene MAP2K4

MEK5 = tested on: T5, MEK5
T5 construct: gene MAP2K5

MEK6 = tested on: T6, MEK6
T6 construct: gene MAP2K6

MELK = tested on: MELK
MERTK = tested on: MERTK
MET = tested on: MET
MINK = tested on: T7, MINK
T7 construct: gene MINK1

MKK7 = tested on: MKK7
MKNK1 = tested on: MKNK1
MKNK2 = tested on: MKNK2
MLCK = tested on: T8, MLCK
T8 construct: gene MYLK3

MLK1 = tested on: T9, MLK1
T9 construct: gene MAP3K9

MLK2 = tested on: MLK2
MLK3 = tested on: MLK3
MRCKA = tested on: MRCKA
MRCKB = tested on: T10, MRCKB
T10 construct: gene CDC42BPB

MST1R = tested on: MST1R
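Also: KINOMEscan kinase panel screen.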

SMILES | %Inh (MEK1) | %Inh (MEK2) | %Inh (MEK3) | %Inh (MEK4) | %Inh (MEK5) | %Inh (MEK6) | %Inh (MELK) | %Inh (MERTK) | %Inh (MET) | %Inh (MINK) | %Inh (MKK7) | %Inh (MKNK1) | %Inh (MKNK2) | %Inh (MLCK) | %Inh (MLK1) | %Inh (MLK2) | %Inh (MLK3) | %Inh (MRCKA) | %Inh (MRCKB) | %Inh (MST1R)
Cl.Oc1cccc(Nc2ccnc3cc(-c4ccncc4)ccc23)c1 [GW494601] | 33% | 100% | 0% | 18% | 99.8% | 0% | 0% | 46% | 0% | 79% | 0% | 0% | 21% | 0% | 0% | 0% | 1% | 1% | 0% | 36%
CCc1ccnc(/C=C/c2n[nH]c3cc(Sc4ccccc4C(=O)NC)ccc23)c1 | 0% | 10% | 0% | 0% | 62% | 9% | 6% | 0% | 0% | 34% | 0% | 0% | 0% | 1% | 9% | 4% | 20% | 0% | 1% | 16%
O=C(c1ccc(-c2cc(-c3c[nH]nc3-c3ccccn3)ccn2)cc1)N1CCOCC1 [GW812171] | 31% | 46% | 38% | 14% | 42% | 14% | 0% | 12% | 0% | 40% | 24% | 0% | 0% | 0% | 0% | 34% | 0% | 1% | 12% | 0%
O=C(Nc1n[nH]c2cc(-c3cccc(F)c3)ccc12)C1CC1 [SB-735464] | 8% | 10% | 8% | 4% | 31% | 0% | 0% | 23% | 0% | 61% | 19% | 0% | 29% | 35% | 0% | 0% | 4% | 4% | 0% | 15%
Nc1nc(-c2ccc3c(N)n[nH]c3c2)cc(N2CCCC2)n1 [GSK2227430] | 0% | 64% | 0% | 0% | 7% | 8% | 0% | 8% | 0% | 10% | 0% | 4% | 12% | 0% | 0% | 6% | 0% | 6% | 0% | 1%
COc1ccc(COc2cc(-n3cnc4ccccc43)sc2C(N)=O)cc1 [GSK1024304] | 0% | 0% | 0% | 14% | 32% | 0% | 0% | 1% | 0% | 24% | 0% | 13% | 1% | 0% | 0% | 0% | 4% | 0% | 0% | 25%
CCCCCc1nc2c(N)ncnc2n1CCCCC [SKF-97255] | 15% | 28% | 34% | 18% | 32% | 15% | 0% | 17% | 0% | 0% | 0% | 6% | 0% | 0% | 0% | 50% | 0% | 0% | 0% | 0%
Cn1cc(-c2ccc3c(c2)CCN3C(=O)Cc2ccccc2Cl)c2c(N)ncnc21 [GSK2608885] | 70% | 90.6% | 3% | 17% | 99.7% | 47% | 0% | 93.2% | 88% | 8% | 0% | 7% | 0% | 22% | 32% | 0% | 45% | 84% | 92.2% | 100%
COc1ccc(S(=O)(=O)NC2CCN(c3cc(C)nc(Nc4cccc(C#N)c4)n3)CC2)cc1.O=C(O)C(F)(F)F [GSK1653539] | 0% | 0% | 0% | 0% | 1% | 0% | 0% | 0% | 0% | 0% | 0% | 0% | 20% | 0% | 0% | 0% | 27% | 0% | 0% | 48%
O=c1cc(N2CCOCC2)nc2n(Cc3cccc(F)c3)ccn12 [GSK2297430] | 0% | 0% | 0% | 0% | 31% | 0% | 18% | 16% | 0% | 0% | 0% | 0% | 10% | 0% | 2% | 0% | 28% | 0% | 0% | 8%
